Unmarked numbers belong to inactive results. For some of these results: Measured potencies and affinities stand elsewhere. Active and inactive are the calls of the source. Unless noted, no rule for the calls is given here.

For 20 compounds, growth inhibition, inhibition and outcome results are on record in PubChem BioAssay.

Assay [1] is described as follows: antimalarial activity against Dd2 strain (AID 2302;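 active = growth inhibition above 50% at the single 2 µM test dose, taken to imply half-maximal potency below 2 µM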;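 also: 0% = DMSO untreated growth and 100% = chloroquine plus artemisinin killed control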). The note with it: P. falciparum Dd2 in RBCs, LDH growth readout, 72 h; at 2 µM; stronger effect = higher value.
Assay [2] can be described thus: human hepatoma cell viability loss – ATP luminescence, cytotoxicity control for P. falciparum antimalarial project, primary screen (AID 2303;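 active = inhibition above 50%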;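 also: 0% = DMSO wells and 100% = digitonin-killed cells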). The note with it: HepG2 viability, 24-48 h, at 10 µM, stronger effect = higher value.
Assay [3] has as its target L-lactate dehydrogenase (Plasmodium falciparum (isolate CDC / Honduras)) (UniProt Q27743). As to the kind of experiment: PfLDH activity inhibition – cell lysate, 3D7 strain, counter-screen for P. falciparum growth inhibition project (AID 2304).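 Also: 0% = vehicle and 100% = reference inhibitor.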 As to conditions: P. falciparum 3D7 crude extract, LDH APAD/NBT absorbance; at 2 µM; stronger effect = higher value. Background: The purpose of a counterscreen is to sort out artefacts and off-target activity.

The nature of assay [4]: inhibition of 3D7 malaria parasite growth – strain 3D7 (AID 2306).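 Also: 0% = DMSO wells and 100% = chloroquine plus artemisinin control wells.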 As to conditions: P. falciparum 3D7 erythrocytic growth, LDH absorbance, 72 h; at 2 µM; stronger effect = higher value.
The target of assay [5] is Calcium-dependent protein kinase 1 (Plasmodium falciparum (isolate 3D7)) (UniProt P62344). The assay is described as follows: PfCDPK1 kinase inhibitors, biochemical, TCAMS library (AID 1159585; cut-off not given, nearly all actives have IC50 up to about 0.98 µM;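 also: inhibitors leave more ATP so luminescence rises with inhibition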). The note with it: recombinant PfCDPK1, Kinase-Glo ATP depletion luminescence. Background: Kinase-Glo measures the ATP left after a reaction by luminescence.
Sequence of Calcium-dependent protein kinase 1 (Plasmodium falciparum (isolate 3D7)) (P62344 whole entry, looked up): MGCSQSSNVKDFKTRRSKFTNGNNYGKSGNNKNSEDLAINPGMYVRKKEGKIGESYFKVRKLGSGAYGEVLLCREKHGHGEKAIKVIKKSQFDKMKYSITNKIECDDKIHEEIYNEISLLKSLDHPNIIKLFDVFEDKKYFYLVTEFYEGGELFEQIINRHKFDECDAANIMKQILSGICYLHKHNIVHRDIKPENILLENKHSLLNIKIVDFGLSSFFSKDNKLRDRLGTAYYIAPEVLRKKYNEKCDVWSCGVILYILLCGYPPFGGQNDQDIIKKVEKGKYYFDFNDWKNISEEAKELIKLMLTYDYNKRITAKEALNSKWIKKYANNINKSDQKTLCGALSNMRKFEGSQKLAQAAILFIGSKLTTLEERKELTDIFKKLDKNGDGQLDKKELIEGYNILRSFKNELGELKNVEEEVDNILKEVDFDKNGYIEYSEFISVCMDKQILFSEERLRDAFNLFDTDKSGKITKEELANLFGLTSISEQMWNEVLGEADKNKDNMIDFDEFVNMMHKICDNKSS
Assay [6] addresses Plasmodium falciparum protein kinase 6 (PK6, PF3D7_1337100) (UniProt Q8IDW1). As to the kind of experiment: PfPK6 kinase inhibitors, biochemical, TCAMS library (AID 1159586). The note with it: recombinant PfPK6, Kinase-Glo ATP depletion luminescence.
The target of assay [7] is Protein kinase 7 (PK7), Plasmodium falciparum 3D7 (PF3D7_0213400) (UniProt Q7YTF7). As to the kind of experiment: inhibition of Plasmodium PK7 catalytic activity – biochemical, TCAMS antimalarial set, Kinase-Glo luminescence (AID 1159587). As to conditions: recombinant PfPK7, Kinase-Glo ATP depletion luminescence.
Sequence of Protein kinase 7 (PK7), Plasmodium falciparum 3D7 (PF3D7_0213400) (Q7YTF7 1-343): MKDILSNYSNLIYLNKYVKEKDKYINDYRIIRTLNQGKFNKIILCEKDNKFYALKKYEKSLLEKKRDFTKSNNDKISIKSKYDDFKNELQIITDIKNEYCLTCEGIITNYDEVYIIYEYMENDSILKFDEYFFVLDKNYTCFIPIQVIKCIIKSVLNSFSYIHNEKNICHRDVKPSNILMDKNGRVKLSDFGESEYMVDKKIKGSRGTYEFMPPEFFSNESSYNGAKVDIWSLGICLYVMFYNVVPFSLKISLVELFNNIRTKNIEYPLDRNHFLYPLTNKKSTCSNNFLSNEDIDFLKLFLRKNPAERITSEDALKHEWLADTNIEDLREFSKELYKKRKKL
Assay [8] deals with Calcium-dependent protein kinase 4 (Plasmodium falciparum (isolate 3D7)) (UniProt Q8IBS5). The assay is described as follows: PfCDPK4 kinase inhibitors, biochemical, TCAMS library (AID 1159588; cut-off not given, nearly all actives have IC50 up to about 0.91 µM). The note with it: recombinant PfCDPK4, Kinase-Glo ATP depletion luminescence.
Sequence of Calcium-dependent protein kinase 4 (Plasmodium falciparum (isolate 3D7)) (Q8IBS5 whole entry, looked up): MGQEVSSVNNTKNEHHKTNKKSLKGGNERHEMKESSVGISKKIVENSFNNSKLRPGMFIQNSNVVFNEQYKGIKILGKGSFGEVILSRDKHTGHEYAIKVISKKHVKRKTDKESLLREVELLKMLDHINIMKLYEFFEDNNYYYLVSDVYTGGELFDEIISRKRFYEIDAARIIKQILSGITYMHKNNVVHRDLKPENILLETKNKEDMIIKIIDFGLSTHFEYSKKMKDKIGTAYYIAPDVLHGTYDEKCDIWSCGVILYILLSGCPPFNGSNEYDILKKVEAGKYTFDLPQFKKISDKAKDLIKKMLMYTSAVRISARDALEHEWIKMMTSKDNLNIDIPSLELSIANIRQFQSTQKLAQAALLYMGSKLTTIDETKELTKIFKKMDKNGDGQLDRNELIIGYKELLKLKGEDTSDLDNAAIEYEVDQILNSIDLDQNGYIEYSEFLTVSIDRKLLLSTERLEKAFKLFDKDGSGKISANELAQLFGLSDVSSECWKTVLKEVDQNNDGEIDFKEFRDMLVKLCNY

Sequence of Plasmodium falciparum protein kinase 6 (PK6, PF3D7_1337100) (Q8IDW1 1-305): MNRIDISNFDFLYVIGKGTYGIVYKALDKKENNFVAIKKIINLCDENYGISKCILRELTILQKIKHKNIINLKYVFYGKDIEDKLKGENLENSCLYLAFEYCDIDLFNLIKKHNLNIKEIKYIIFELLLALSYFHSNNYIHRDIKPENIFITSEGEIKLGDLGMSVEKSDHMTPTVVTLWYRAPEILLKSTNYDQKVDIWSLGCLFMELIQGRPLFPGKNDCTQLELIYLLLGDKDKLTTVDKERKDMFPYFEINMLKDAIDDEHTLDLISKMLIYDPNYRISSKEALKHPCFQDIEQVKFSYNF
Sequence of L-lactate dehydrogenase (Plasmodium falciparum (isolate CDC / Honduras)) (Q27743 whole entry, looked up): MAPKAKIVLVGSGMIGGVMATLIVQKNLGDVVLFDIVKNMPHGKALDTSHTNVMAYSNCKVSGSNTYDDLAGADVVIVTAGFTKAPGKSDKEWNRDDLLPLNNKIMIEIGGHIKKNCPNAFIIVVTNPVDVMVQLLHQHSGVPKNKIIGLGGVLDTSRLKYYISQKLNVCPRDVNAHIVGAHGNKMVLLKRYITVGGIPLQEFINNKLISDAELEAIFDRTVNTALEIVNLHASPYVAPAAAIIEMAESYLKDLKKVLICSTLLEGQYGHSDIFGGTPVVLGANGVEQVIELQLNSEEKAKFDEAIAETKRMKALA

For the compound `CCNc1cc(C)nc(Nc2ccc(F)cc2)n1`, the results for the growth inhibition in assay [1] and in assay [4] were 57% (active) and 101% (active), respectively. For the same compound, the results for the inhibition in assay [2] and in assay [3] were 1% and -7%, respectively. For the same compound, the result in assay [5], in assay [6], in assay [7] and in assay [8] was inactive.
As to `O=C(Nc1cccc(-c2nc3ccccc3[nH]2)c1)c1cccc(NC(=O)c2ccco2)c1`, the growth inhibition is 45% in assay [1] and 91% (active) in assay [4]. Moreover, the results for the inhibition in assay [2] and in assay [3] were 9% and 0%, respectively. The outcome in assay [5], in assay [6], in assay [7] and in assay [8] was inactive.
As to `COc1ccc(-c2ccc(CNC(=O)c3cccc(C#N)c3)c(F)c2)cc1CN1CCCN(C)CC1`, the growth inhibition in assay [1] was 30%; in assay [4] it was 99% (active). Besides, the results for the inhibition in assay [2] and in assay [3] were 8% and -4%, respectively. The outcome in assay [5], in assay [6], in assay [7] and in assay [8] was inactive.
Turning to `Cn1c(=N)n(CC(=O)N2CCc3ccc(Cl)cc3C2Cc2ccc(Cl)c(Cl)c2)c2ccccc21` (stereo not given), the growth inhibition in assay [1] was 52% (active); in assay [4], 102% (active). Also, the inhibition in assay [2] is 99% (active); in assay [3] it was -1%. Further, the outcome in assay [5], in assay [6], in assay [7] and in assay [8] was inactive.
As to `O=C(NC1CC1)c1ccc(N2CCN(Cc3ccc(Cl)cc3)CC2)nc1`, the growth inhibition in assay [1] is 81% (active); in assay [4] it was 84% (active). Further, the figures for the inhibition in assay [2] and in assay [3] were 16% and 3%, respectively. Further, the outcome in assay [5], in assay [6], in assay [7] and in assay [8] was inactive.
Consider `N#Cc1cccc(C(=O)Nc2ccc(-c3cccc(CN4CCCC4)c3)cc2)c1`, for which the growth inhibition in assay [1] is 79% (active); in assay [4], 101% (active). Also, the inhibition in assay [2] is 15%; in assay [3], 2%. Further, the outcome in assay [5], in assay [6], in assay [7] and in assay [8] was inactive.
Regarding `O=C(Nc1cccc(F)c1)N1CCC(NS(=O)(=O)c2ccc(Br)cc2)CC1`, the growth inhibition in assay [1] is 23%; in assay [4] it was 93% (active). The inhibition in assay [2] is 4%; in assay [3], -1%. For the same compound, the result in assay [5], in assay [6], in assay [7] and in assay [8] was inactive.
Regarding `COc1cc2nc(NCC3CCCO3)n3nc(-c4ccccc4)nc3c2cc1OC` (stereo not given), the growth inhibition was 97% (active) in assay [1] and 92% (active) in assay [4]. In addition, the figures for the inhibition in assay [2] and in assay [3] were -9% and -7%, respectively. The result in assay [5], in assay [6], in assay [7] and in assay [8] was inactive.
As to `OC(CNCc1ccccc1Oc1ccccc1)c1cccc(C(F)(F)F)c1` (stereo not given), the figures for the growth inhibition in assay [1] and in assay [4] were 98% (active) and 104% (active), respectively. Further, the inhibition in assay [2] is -1%; in assay [3], 10%. The result in assay [5], in assay [6], in assay [7] and in assay [8] was inactive.
With `CCC1(CC)N=C(N)N=C(N)N1OCc1ccc(Cl)c(Cl)c1`, the growth inhibition in assay [1] is 49%; in assay [4] it was 94% (active). In addition, the inhibition in assay [2] was 49%; in assay [3], -1%. The result in assay [5], in assay [6], in assay [7] and in assay [8] was inactive.
`Clc1ccc2c(NCc3ccccc3)ccnc2c1`: the growth inhibition was 100% (active) in assay [1] and 101% (active) in assay [4]. For the same compound, the values for the inhibition in assay [2] and in assay [3] were 40% and 1%, respectively. The outcome in assay [5], in assay [6], in assay [7] and in assay [8] was inactive.
Consider `COc1ccc2ncc(Cl)c(N3CCC(CCNCc4ccc5c(n4)NC(=O)CS5)CC3)c2c1`, for which the growth inhibition in assay [1] is 82% (active); in assay [4], 89% (active). Further, the inhibition is 33% in assay [2] and 0% in assay [3]. The result in assay [5], in assay [6], in assay [7] and in assay [8] was inactive.
With `N#Cc1ccc(N(CCNS(=O)(=O)c2cc(Br)c(Cl)s2)Cc2ccccc2C(F)(F)F)cc1C(F)(F)F`, the results for the growth inhibition in assay [1] and in assay [4] were 57% (active) and 92% (active), respectively. In addition, the inhibition is 3% in assay [2] and -1% in assay [3]. In addition, the result in assay [5], in assay [6], in assay [7] and in assay [8] was inactive.
`Cc1cc(N2CCCC2)nc(Nc2ccc(NC(=O)c3ccccc3)cc2)n1`: the growth inhibition was 65% (active) in assay [1] and 100% (active) in assay [4]. The inhibition in assay [2] is 26%; in assay [3] it was -3%. For the same compound, the outcome in assay [5], in assay [6], in assay [7] and in assay [8] was inactive.
Turning to `CNC(=S)NN=C(C)c1ccccn1`, the figures for the growth inhibition in assay [1] and in assay [4] were 99% (active) and 98% (active), respectively. The inhibition was 64% (active) in assay [2] and -4% in assay [3]. For the same compound, the result in assay [5], in assay [6], in assay [7] and in assay [8] was inactive.
Consider `O=C(NCCCCCN1CCC(c2ccc(O)cc2)CC1)c1ccc(-c2ccccc2)cc1`, for which the growth inhibition in assay [1] was -7%; in assay [4] it was 92% (active). Also, the results for the inhibition in assay [2] and in assay [3] were 28% and -1%, respectively. The outcome in assay [5], in assay [6], in assay [7] and in assay [8] was inactive.
On to `O=C1C[C@@H]([S@@](=O)Cc2nccs2)N1CCOCCCCCCc1ccc(Cl)cc1`, for which the growth inhibition in assay [1] is 0%; in assay [4] it was 91% (active). Moreover, the values for the inhibition in assay [2] and in assay [3] were -4% and 1%, respectively. Moreover, the result in assay [5], in assay [6], in assay [7] and in assay [8] was inactive.
`Cc1ccccc1C1CCN(C2CCC(NC(=O)c3cc(-c4ccccc4)oc3C)CC2)CC1` (stereo not given): the results for the growth inhibition in assay [1] and in assay [4] were 32% and 100% (active), respectively. Further, the inhibition in assay [2] was 46%; in assay [3] it was 0%. Further, the outcome in assay [5], in assay [6], in assay [7] and in assay [8] was inactive.
On to `FC(F)(F)c1ccc(CNC2CCN(CC3CCCCC3)CC2)cc1`, for which the figures for the growth inhibition in assay [1] and in assay [4] were 5% and 87% (active), respectively. Also, the values for the inhibition in assay [2] and in assay [3] were 4% and -4%, respectively. In addition, the outcome in assay [5], in assay [6], in assay [7] and in assay [8] was inactive.
Consider `O=S(=O)(NCCN1CCCC1)c1ccc(-c2ccc(CN3Cc4ccccc4C3)cc2)s1`, for which the figures for the growth inhibition in assay [1] and in assay [4] were 18% and 89% (active), respectively. Also, the figures for the inhibition in assay [2] and in assay [3] were 19% and 5%, respectively. Also, the outcome in assay [5], in assay [6], in assay [7] and in assay [8] was inactive.

Broadly, the inhibition is the relative decrease from the control value, in per cent.
